# PubChem BioAssay AID2717 (Broad Institute, 2010)
# The whole screen tested about 300,000 compounds, of which about 3,200 (1.1%) were called active. This is one part of a sample in which actives are shown more often than they occur. A number with no mark means an inactive call. Cut-off read from the data, not from the text of the source: active = inhibition above about 75%; inconclusive = no clear call, values can overlap the other calls; inactive = below that; tested in HMLE shEcad cells.
# Assay: growth suppression of cancer stem-like cells – cell-based, luminescence, primary screen (AID 2717)
# Conditions: cancer stem cell-like cells viability, at 7.5 µM, stronger effect = higher value
row,Compound,inhibition
1,COc1cc(C(=O)OCc2cc(=O)n3ccsc3n2)ccc1OC(C)C,-20.6%
2,Cc1ccc(C)c(NC(=S)NNC(=S)Nc2ccc(C(C)C)cc2)c1,102% (active)
3,CC(OC(=O)c1ccc([N+](=O)[O-])cc1)C(=O)NCC1CCCCC1 (centres undefined),-10.2%
4,CCOC(=O)CCCNC(=O)COC(=O)/C=C/c1ccc2c(c1)OCO2,-10.5%
5,Cc1ccc(N2C(=O)N3[C@@H]4c5ccccc5OC[C@@H]4[C@@H](c4ccccc4)[C@@]3(C)C2=O)cc1,-10%
6,CCCCCCc1cc2cc(-c3nnc(-c4ccccc4)o3)c(=O)oc2cc1O,118% (active)
7,CCNC(=S)N1CCN(S(=O)(=O)c2ccc(Cl)s2)CC1,-8.45%
8,C[C@H](CO)N1C[C@H](C)[C@H](CN(C)C(=O)Nc2ccc(C(F)(F)F)cc2)Oc2c(NC(=O)c3ccncc3)cccc2C1=O,6.77%
9,COc1ccccc1N(CCOc1ccccc1)S(=O)(=O)c1ccccc1,7.81%
10,Cc1ccc(Oc2nc(-c3ccccn3)nc3ccccc23)cc1,4.28%
11,O=C(CCc1ccc(S(=O)(=O)N2CCOCC2)cc1)OCC(=O)c1ccc(Br)cc1,7.19%
12,CCCN1CCN(C(=O)CCCNC(=O)c2ccc(Cl)cc2)CC1,-11.6%
13,Cc1cc(N2CCCC2)ccc1NC(=O)COc1ccc(Cl)cc1,-10.1%
14,COc1ccccc1-c1sc2ccccc2c1-c1ccc(C(C)=O)cc1,29.6%
15,CCCc1cc(=O)[nH]c(SCC(=O)Nc2ccc(C(=O)Nc3ccccc3OC)cc2)n1,-1.96%
16,CCC(CO)Oc1cc(NC(=O)c2cccc3ccccc23)c2ncn(C(C)C)c2c1 (centres undefined),4.9%
17,CCOC(=O)[C@H]1[C@H]2COc3cc(OC)ccc3[C@@H]2N2C(=O)CN(Cc3ccc(Cl)cc3)C(=O)[C@@]12C,-21.1%
18,O=C(COc1ccc(F)cc1Br)NCC1COc2ccccc2O1 (centres undefined),6.88%
19,O=C(COCc1cc(-c2ccc3c(c2)OCO3)on1)N1CCN(c2cccc(Cl)c2)CC1,36.2%
20,O=C(COC(=O)c1ccc2c(c1)OCCO2)NCc1ccccc1Cl,-17.4%
21,CCOC(=O)C1CCN(C(=O)CN2C(=O)NC(C)(c3ccc4cc(OC)ccc4c3)C2=O)CC1 (centres undefined),-9.85%
22,O=C(O)c1cccc(S(=O)(=O)Nc2ccc(O)cc2Sc2nc3ccccc3s2)c1,-15.7%
23,COc1cccc2sc(Nc3nc(C)c(C(C)=O)s3)nc12,17.8%
24,O=C1COc2ccc(C(=O)COC(=O)c3ccccc3Cl)cc2N1,-17.8%
25,O=C(CN1C(=O)NC2(CCCC2)C1=O)Nc1cc(C(F)(F)F)ccc1N1CCOCC1,-16.7%
26,COc1cccc(/C=C/c2ccc3ccccc3n2)c1OC(C)=O,104% (active)
27,COc1ccc(NC(=O)CNc2cc(S(=O)(=O)N3CCOCC3)ccc2N2CCOCC2)c(OC)c1,6.36%

row,Compound,inhibition
1,COc1cc(OC)cc(-c2c(-c3cccs3)c3cc(-c4ccc(OC)nc4)ccc3n2C)c1,30.1%
2,CCOc1ncccc1C(=O)Nc1ccc2c(c1)OCCO2,-12.8%
3,CC1CCCCC1NC(=O)Cn1c(=O)cnc2ccccc21 (centres undefined),0.34%
4,CC(=O)C12CC(C)=C(C)CC1CC1C3CCC4=CC(=O)CCC4(C)C3CCC12C (centres undefined),76.7% (active)
5,O=C(NCCc1ccccc1)C1CCN(S(=O)(=O)c2ccc(Br)s2)CC1,-3.18%
6,Cc1ccc(-c2csc(-c3cc(C)on3)n2)cc1,-0.292%
7,COc1cccc(/C=N/NC(=O)c2[nH]nc3c2CCc2ccccc2-3)c1O,111% (active)
8,O=C(CSc1ncn[nH]1)N/N=C/c1ccc(F)cc1,8.65%
9,O=C(O)/C=C/c1cn(Cc2ccccc2)nc1-c1cccs1,-3.63%
10,CN(CC(=O)NCCc1ccc(S(N)(=O)=O)cc1)CC(=O)Nc1ccc(Cl)cc1,-12.5%
11,CC1(C)C2CC[C@]3(C)C(CC=C4[C@@H]5C[C@@](C)(CO)CC[C@]5(C(=O)O)CC[C@]43C)[C@@]2(C)CC[C@@H]1O (some centres undefined),-8.25%
12,CCCCCCSc1ccc(-c2nc3ccc(Cl)cn3c2NCc2ccccc2)cc1,61.1%
13,COc1ccc(Nc2cc(Cl)ccc2C(=O)O)cn1,5.84%
14,C/C(=N\NC(=S)NCc1ccccc1)c1ccc(Cl)cc1,41.6%
15,COc1ccc(OC)c(/C=C/C(=O)c2ccc3c(c2)OCO3)c1,23.6%
16,O=C(CS(=O)(=O)c1cn(Cc2cccc(F)c2)c2ccccc12)N1CCCCC1,-3.16%
17,COc1cc(/C=C/C(=O)OCC(=O)NC2CC2)cc(OC)c1OC,1.1%
18,CCCCCCCCCCOC(=O)Cn1c(COc2cccc(OC)c2)[n+](C)c2ccccc21,104% (active)
19,N#Cc1nc(-c2ccc(OCc3ccccc3)cc2)oc1NCCCN1CCOCC1,86.3% (active)
20,Cc1ccc(NC(=O)C(C)Sc2nnc(C3CC3)n2C2CC2)cc1S(=O)(=O)N1CCOCC1 (centres undefined),-10.2%
21,CC(=O)Nc1cccc(Nc2nc(-c3cccs3)nc3ccccc23)c1,33.9%
22,O=C(NC(Nc1nc2ccc([N+](=O)[O-])cc2s1)(C(F)(F)F)C(F)(F)F)c1ccccc1,98.4% (active)
23,O=C(CC1Nc2ccccc2NC1=O)Nc1ccccc1 (centres undefined),100% (active)
24,O=C1C=C(c2ccc(Cl)cc2)C(=O)N1Nc1ccccc1,107% (active)
25,CCC[C@H]1CCCC/C=C\CCCC(=O)OCCN1C(=O)OC(C)(C)C,-20.7%
26,CCOc1cccc(/C=C/c2ccc3ccccc3n2)c1OC(C)=O,64.6%
27,COc1ccc(Cl)cc1NC(=O)CN1CCN(C(=O)N2CCOCC2)CC1,-6.19%
